PAFAH1B3 FP inh: blocks human PAF acetylhydrolase 1B catalytic subunit 3; inhibition, % at 3.39 µM; recombinant PAFAH1B3, FP-rhodamine probe, fluorescence polarization; Q15102; hit rate 0.28% among 340,000; AID 492972;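 active = inhibition above the screen-wide average of all tested compounds plus 3 SD, cut at about 25% in these data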
Target sequence (Q15102 whole entry, looked up): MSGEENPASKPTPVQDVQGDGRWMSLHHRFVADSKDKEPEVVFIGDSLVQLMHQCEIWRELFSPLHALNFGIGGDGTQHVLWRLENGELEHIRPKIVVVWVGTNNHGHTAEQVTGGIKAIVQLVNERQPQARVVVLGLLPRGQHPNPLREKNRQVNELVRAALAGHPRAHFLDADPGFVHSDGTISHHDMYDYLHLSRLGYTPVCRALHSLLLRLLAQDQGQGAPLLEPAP
PAFAH2 inh: PAFAH2 (human) inhibition; Q99487; recombinant PAFAH2, FP-rhodamine activity probe, fluorescence polarization; inhibition, % at 3.39 µM; hit rate 0.99% among 340,000; AID 492956;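 active = inhibition above the mean over all tested compounds plus 3 SD, cut at about 30% in these data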;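 note: inhibitors block probe labeling of enzyme so polarization drops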
Fam108B counter: Fam108B inhibition, counter-screen for RBBP9 inhibitors; recombinant Fam108B, FP-Rh probe fluorescence polarization; inhibition, % at 9.51 µM; hit rate 0.33% among 300,000; AID 1947;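 active = inhibition above the screen mean inhibition plus 3 SD, computed separately per campaign, cut at about 18% in these data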;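 note: inhibitors lower polarization as less probe binds the enzyme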
PAFAH1B2 inh: blocks human PAF acetylhydrolase 1b catalytic subunit 2; inhibition, % at 3.39 µM; recombinant PAFAH1B2, FP-rhodamine activity probe, fluorescence polarization; hit rate 1.2% among 340,000; AID 492953; P68402;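 active = inhibition above the mean of all tested compounds plus 3 SD, cut at about 24% in these data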
Target sequence (P68402 whole entry, looked up): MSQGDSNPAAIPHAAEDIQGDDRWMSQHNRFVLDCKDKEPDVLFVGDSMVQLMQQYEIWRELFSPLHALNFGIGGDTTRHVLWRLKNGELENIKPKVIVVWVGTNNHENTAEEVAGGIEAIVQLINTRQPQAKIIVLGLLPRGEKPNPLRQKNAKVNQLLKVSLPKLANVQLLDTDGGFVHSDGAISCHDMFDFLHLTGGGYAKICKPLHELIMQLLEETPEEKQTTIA
PME-1 primary: PME-1 (human) inhibition; inhibition, % at 5.9 µM; hit rate 0.53% among 320,000; recombinant PME-1, FP-Rh probe fluorescence polarization; Q9Y570;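 active = inhibition above the campaign mean of all compounds plus 3 SD, cut at about 26% in these data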;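 note: competitive labeling of PME-1 active site by serine hydrolase directed probe; inhibitors block probe labeling so polarization falls and inhibition rises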
pPAFAH FP inh: pPAFAH (human) enzyme inhibition; inhibition, % at 3.39 µM; recombinant pPAFAH, FP-rhodamine probe fluorescence polarization; hit rate 1.5% among 330,000;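 active = inhibition above the mean inhibition across the screen plus 3 SD, cut at about 25% in these data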;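 note: inhibitors block binding of the rhodamine activity-based probe so polarization drops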
Numbers stand for hits; i = inactive; nt = no result given. A selection: hits, their analogues and other compounds. The true share with any hit is near 2.8%.

SMILES	PAFAH1B3 FP inh	PAFAH2 inh	Fam108B counter	PAFAH1B2 inh	PME-1 primary	pPAFAH FP inh
COc1ccc(CN(C)CC(=O)Nc2sc3c(c2C#N)CCC3)c(OC)c1	i	i	i	24	i	i
Cn1c(N)c(C(=O)COC(=O)Cc2ccc(Cl)cc2)c(=O)n(C)c1=O	i	i	nt	i	nt	nt
CCOC(=O)N1CCN(C(=O)c2cccc(S(=O)(=O)Nc3ccccc3Cl)c2)CC1	i	i	nt	i	i	i
C=CCC[C@H](Cc1ccc(F)cc1)C(=O)OC[C@H](Cc1c[nH]c2ccccc12)NC(=O)[C@@H](CC=C)CC(=O)NCCO	i	i	nt	i	nt	27.5
O=C(O)c1cc(S(=O)(=O)N(Cc2ccccc2)c2ccc(Cl)cc2)ccc1Cl	i	i	i	29.5	i	i
Cc1ccc(-c2csc(N3CCC[C@@H]3C(=O)NCCn3c(-c4ccncc4)nc4ccccc43)n2)cc1	i	i	i	i	i	i
O=C(NCCc1ccccc1)c1nnc(CS(=O)(=O)c2ccccc2)o1	i	i	i	i	i	28
O=C(OCC(=O)c1c[nH]c2ccccc12)c1ccc([N+](=O)[O-])s1	i	i	i	i	i	i
C[C@H](CO)N1C[C@H](C)[C@@H](CN(C)C(=O)Nc2ccc(C(F)(F)F)cc2)Oc2c(NC(=O)Cc3ccccc3)cccc2C1=O	i	i	nt	i	nt	i
O=C(NCc1cccnc1)c1cc(Sc2cccc(Cl)c2)nc2ccccc12	i	i	i	i	i	33
COC(C/C=C\C(=O)[C@@H](C)OCc1ccccc1)OC	nt	nt	i	nt	i	i
O=C(c1ccc(=O)oc1)N1CCCc2ccccc21	i	40	i	i	i	25
Cc1[nH]n2c(=O)cc(-c3ccc([N+](=O)[O-])cc3)nc2c1-c1ccccc1	i	i	i	i	i	32.6
N=C1/C(=C/c2ccc(OCc3ccccc3)cc2)C(=O)N=C2SC(CC(=O)N3CCOCC3)=NN12	i	i	i	27.8	i	i
COc1ccc(NS(=O)(=O)c2cccc(C(=O)OCC(=O)N3CCN(c4ccc(OC)cc4)CC3)c2)cc1	i	i	i	i	i	28
CCc1ncc(CN2CCC(C(=O)Nc3ccc(-n4nc(C)cc4C)cc3)CC2)cn1	i	i	i	i	i	i
COc1cc(/C=C2/C(=N)N3N=C(CC(=O)N4CCOCC4)SC3=NC2=O)ccc1OC(C)c1ccccc1 (centres undefined)	i	i	i	27.9	i	i
CC1(C)CC2(CC(c3ccccc3F)c3ccc(O)c(O)c3O2)NC(=S)N1 (centres undefined)	i	i	i	i	i	33
COc1cc(C(=O)OCC(=O)NC2CCS(=O)(=O)C2)ccc1OCc1c(C)noc1C (centres undefined)	i	i	i	i	i	i
Cc1nn(CC(=O)NNC(=S)NCC2CCCO2)c(C)c1Br (centres undefined)	i	i	i	i	i	28
COc1ccc2oc(C(=O)Nc3nc(-c4ccccn4)cs3)c(C)c2c1	i	i	i	i	i	i
O=C(Nc1ccccc1)Nc1sccc1-c1nc2ccccc2s1	nt	nt	i	nt	i	i
CCOc1ccc(OCCCC(=O)N2CCN(S(=O)(=O)c3ccc(Cl)cc3)CC2)cc1	i	i	i	i	i	i
CCCCn1c(N)c(N(CC)C(=O)COc2ccc(C#N)cc2)c(=O)[nH]c1=O	i	i	nt	i	nt	i
O=C(CSc1nc2ccccc2s1)Nc1ccc(N2CCOCC2)c(Cl)c1	i	i	i	i	i	i
SMILES	PAFAH1B3 FP inh	PAFAH2 inh	Fam108B counter	PAFAH1B2 inh	PME-1 primary	pPAFAH FP inh
O=C(NCc1cccnc1)C(=O)Nc1ccc([N+](=O)[O-])cc1	i	i	i	i	i	i
N#Cc1c(N)nc2c3c(sc(=N)c2c1N)NC(=O)CC3c1ccccc1 (centres undefined)	i	i	i	i	29	28
Nc1c(Br)cc(Br)c2c1-c1ccc([N+](=O)[O-])cc1C2	i	i	nt	i	nt	nt
O=C(/C=C/c1ccc(O)c(O)c1)OC(Cc1ccc(O)c(O)c1)C(=O)O (centres undefined)	i	i	i	i	i	i
COc1ccc(NC(=O)C2CCN(C(=O)c3cccs3)CC2)cc1OC	i	i	i	i	32	i
CC(C)(C)c1ccc(S(=O)(=O)N(CCCN2CCOCC2)Cc2cccs2)cc1	i	29.9	i	i	i	32.5
CCN(CC)S(=O)(=O)c1ccc2c(c1)nc(CCC(=O)O)n2C	i	i	i	i	i	i
O=c1[nH]nc(CNc2ccc(OC(F)(F)F)cc2)c2ccccc12	i	i	i	i	i	i
COc1ccc2c(c1)c(=O)oc1cc(OCC(=O)N3CCc4ccccc4C3)ccc12	i	i	i	i	i	i
Cc1ccc(C2SCCN2C(=O)c2ccc([N+](=O)[O-])cc2)cc1 (centres undefined)	i	i	i	24.5	i	i

Screens deposited in PubChem BioAssay by The Scripps Research Institute Molecular Screening Center.
